In the supplement of paper PMC12494721:
Where a name gives a salt, the structure may show the parent alone.

Legend:
Settings in all cases: 20 µM; incubation time: 27 h, anaerobic, 37 °C;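 for the amine columns active = adjusted P below 0.05 in both replicates with a change the same way and a mean fold change under 0.8 or over 1.25; inactive = the rest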
[1] = system: Clostridium sporogenes DSM 1664; test: growth (OD595) fold change vs plate DMSO controls (fold change (ratio)); higher = more growth
Procedure, shortened: (§1)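 Growth is expressed as the fold change relative to the median of the DMSO control wells on each plate. Cultures in mGAM were grown anaerobically in 96-well plates for 27 h at 37 °C, shaken, and read at 595 nm. Readings were blank-subtracted, corrected for compound background with 20 µM compound solutions in water, and converted to OD with a calibration factor of 5. Fold changes above 1.5 were set to NA, and each value is the mean of 2 biological replicates.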

Escherichia coli IAI1 [2] = test: as above
Procedure, shortened: as §1

[3] = system: Klebsiella aerogenes DSM 30053; test: as above
Procedure, shortened: as §1

[4] = system: Ruminococcus gnavus DSM 108212; test: as above
Procedure, shortened: as §1

[5] = system: Klebsiella aerogenes DSM 30053; test: fold change of Histamine concentration vs plate DMSO controls (fold change (ratio)); higher = more amine produced, active = hit call of the paper (significant change in both replicates, either direction)
Procedure, shortened: (§2)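 In 80 µL wells, cultures of four gut bacterial strains in mGAM started at OD 0.1 before a 1:1 dilution and grew anaerobically at 37 °C for 27 h. Compounds were added to 20 µM final, except sweeteners at 50 µM final. After extraction of whole cultures with cold acetonitrile/methanol plus 0.1% formic acid and centrifugation, amines were measured by LC–triple-quadrupole MS in dynamic MRM mode against external calibration curves, with within-batch drift correction. Values give fold change over DMSO controls on the same plate, averaged across 2 biological replicates.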

[6] = system: Clostridium sporogenes DSM 1664; test: fold change of Tryptamine concentration vs plate DMSO controls (fold change (ratio)); higher = more amine produced, active = hit call of the paper (significant change in both replicates, either direction)
Procedure, shortened: as §2

[7] = system: Ruminococcus gnavus DSM 108212; test: as above
Procedure, shortened: as §2

Escherichia coli IAI1 [8] = test: fold change of Putrescine concentration vs plate DMSO controls (fold change (ratio)); higher = more amine produced, active = hit call of the paper (significant change in both replicates, either direction)
Procedure, shortened: as §2

[9] = system: Klebsiella aerogenes DSM 30053; test: as above
Procedure, shortened: as §2

Escherichia coli IAI1 [10] = test: fold change of Cadaverine concentration vs plate DMSO controls (fold change (ratio)); higher = more amine produced, active = hit call of the paper (significant change in both replicates, either direction)
Procedure, shortened: as §2

[11] = system: Klebsiella aerogenes DSM 30053; test: as above
Procedure, shortened: as §2

[12] = system: Ruminococcus gnavus DSM 108212; test: fold change of 2-Phenylethylamine concentration vs plate DMSO controls (fold change (ratio)); higher = more amine produced, active = hit call of the paper (significant change in both replicates, either direction)
Procedure, shortened: as §2

Row | SMILES | growth [1] | growth (Escherichia coli IAI1 [2]) | growth [3] | growth [4] | fold change of Histamine concentration [5] | fold change of Tryptamine concentration [6] | fold change of Tryptamine concentration [7] | fold change of Putrescine concentration (Escherichia coli IAI1 [8]) | fold change of Putrescine concentration [9] | fold change of Cadaverine concentration (Escherichia coli IAI1 [10]) | fold change of Cadaverine concentration [11] | fold change of 2-Phenylethylamine concentration [12]
1 | CC(C1CC1)C(O)(Cn1cncn1)c1ccc(Cl)cc1 (mixture of isomers) | 0.851 | 0.991 | 0.991 | 0.941 | 1.01 (inactive) | 0.92 (inactive) | 0.994 (inactive) | 1.01 (inactive) | 0.996 (inactive) | 1 (inactive) | 0.995 (inactive) | 0.953 (inactive)
2 | O=C(O)C(F)(F)C(F)(F)C(F)(F)C(F)(F)C(F)(F)C(F)(F)C(F)(F)C(F)(F)C(F)(F)F [PFDeA (Perfluorodecanoic acid)] | 1.11 | 1.04 | 1.04 | 1.24 | 1.02 (inactive) | 0.916 (inactive) | 0.999 (inactive) | 1.02 (inactive) | 0.996 (inactive) | 1.01 (inactive) | 1 (inactive) | 0.962 (inactive)
3 | COC[C@@H](NC(C)=O)C(=O)NCc1ccccc1 [Lacosamide] | 1.07 | 1.01 | 1.06 | 0.96 | 1.08 (inactive) | 1 (inactive) | 1.04 (inactive) | 1.01 (inactive) | 1.02 (inactive) | 1 (inactive) | 1 (inactive) | 1.07 (inactive)
4 | c1cc2c3c(cccc3c1)CC2 [Acenaphthene] | 1.04 | 1.01 | 0.974 | 0.995 | 1.04 (inactive) | 0.986 (inactive) | 1.01 (inactive) | 1.02 (inactive) | 1.02 (inactive) | 1.03 (inactive) | 0.982 (inactive) | 1.05 (inactive)
5 | CC(C)C[C@H](CN)CC(=O)O [Pregabalin] | 0.96 | 0.982 | 0.982 | 0.865 | 1.06 (inactive) | 1.04 (inactive) | 1.05 (inactive) | 1.03 (inactive) | 1 (inactive) | 1.02 (inactive) | 0.982 (inactive) | 1.06 (inactive)
6 | Clc1ccc(C(c2ccc(Cl)cc2)C(Cl)(Cl)Cl)cc1 | 0.984 | 0.974 | 0.996 | 1.12 | 1.03 (inactive) | 1.02 (inactive) | 0.962 (inactive) | 1.06 (inactive) | 1.02 (inactive) | 0.957 (inactive) | 1 (inactive) | 0.914 (inactive)
7 | c1ccc2c(c1)cc1ccc3cccc4ccc2c1c34 [Benzo[a]pyrene] | 0.972 | 1.03 | 1.06 | 1.01 | 0.948 (inactive) | 1.03 (inactive) | 1.01 (inactive) | 0.977 (inactive) | 1.01 (inactive) | 1 (inactive) | 1 (inactive) | 1.04 (inactive)
8 | CCSC(C)CC1CC(=O)C(/C(CC)=N/OC/C=C/Cl)=C(O)C1 (mixture of isomers) | 0.928 | 1.04 | 0.988 | 0.939 | 1.02 (inactive) | 1.01 (inactive) | 1.03 (inactive) | 1.02 (inactive) | 0.996 (inactive) | 1 (inactive) | 1.01 (inactive) | 0.99 (inactive)
9 | Fc1ccc(Oc2ccnc3cc(Cl)cc(Cl)c23)cc1 | 1.06 | 1.01 | 1.02 | 1.04 | 1.02 (inactive) | 1.01 (inactive) | 0.957 (inactive) | 1.05 (inactive) | 1.02 (inactive) | 0.961 (inactive) | 1 (inactive) | 0.915 (inactive)
10 | CN1CCC2(C)c3cc(O)ccc3N(C)C12 (single isomer, unassigned; (-)) [(-) Eseroline fumarate salt] | 1.01 | 1.04 | 1.03 | 1.16 | 1 (inactive) | 1.02 (inactive) | 0.951 (inactive) | 0.99 (inactive) | 1 (inactive) | 0.994 (inactive) | 0.995 (inactive) | 0.954 (inactive)
11 | CC(C)N(C(=O)COc1nnc(C(F)(F)F)s1)c1ccc(F)cc1 | 0.961 | 0.973 | 1.01 | 0.978 | 1.02 (inactive) | 1.01 (inactive) | 0.886 (inactive) | 1 (inactive) | 1 (inactive) | 1.02 (inactive) | 0.989 (inactive) | 0.832 (inactive)
12 | COc1cccc(C2(O)CCCCC2CN(C)C)c1 (configuration not stated) [Tramadol hydrochloride] | 1.04 | 0.988 | 0.985 | 1.12 | 1.04 (inactive) | 1.06 (inactive) | 0.925 (inactive) | 1.05 (inactive) | 1.02 (inactive) | 0.969 (inactive) | 1 (inactive) | 0.873 (inactive)
13 | CC[C@@H](C(=O)[C@@H](C)[C@@H](O)[C@H](C)[C@@H]1O[C@@H]([C@@H](CC)C(=O)O)CC[C@@H]1C)[C@H]1O[C@]2(C=C[C@@H](O)[C@]3(CC[C@@](C)([C@H]4CC[C@](O)(CC)[C@H](C)O4)O3)O2)[C@H](C)C[C@@H]1C [Salinomycin sodium] | 0.000863 | 1.01 | 0.976 | 0.156 | 1.02 (inactive) | 0.0211 (active) | 0.152 (active) | 0.929 (inactive) | 0.993 (inactive) | 1.01 (inactive) | 0.996 (inactive) | 0.177 (active)
14 | CC(CCc1ccccc1)NC(C)C(O)c1ccc(O)cc1 (configuration not stated) [Nylidrin] | 0.853 | 1.13 | 1.21 | 1 | 1 (inactive) | 0.986 (inactive) | 0.929 (inactive) | 1.03 (inactive) | 1.05 (inactive) | 0.961 (inactive) | 1.02 (inactive) | 0.902 (inactive)
15 | COP(=O)(NC(C)=O)SC (configuration not stated) | 1.04 | 0.98 | 1.02 | 1.04 | 1 (inactive) | 1.02 (inactive) | 1 (inactive) | 1.02 (inactive) | 1 (inactive) | 1.02 (inactive) | 0.997 (inactive) | 1 (inactive)
16 | CN1C[C@H](CNC(=O)OCc2ccccc2)C[C@@H]2c3cccc4c3c(cn4C)C[C@H]21 [Metergoline] | 1.1 | 1.09 | 1.03 | 1.03 | 0.987 (inactive) | 0.943 (inactive) | 0.94 (inactive) | 1.04 (inactive) | 0.996 (inactive) | 1.08 (inactive) | 1 (inactive) | 0.967 (inactive)
17 | O=C(Nc1ccc(F)cc1F)c1cccnc1Oc1cccc(C(F)(F)F)c1 | 0.931 | 1.02 | 1.03 | 0.965 | 1.01 (inactive) | 0.987 (inactive) | 0.983 (inactive) | 1.01 (inactive) | 0.995 (inactive) | 1.03 (inactive) | 0.993 (inactive) | 0.987 (inactive)
18 | O=C(O)c1nc(Cl)ccc1Cl | 0.915 | 1.09 | 1.01 | 0.95 | 1.01 (inactive) | 0.99 (inactive) | 0.915 (inactive) | 0.975 (inactive) | 0.98 (inactive) | 0.963 (inactive) | 0.983 (inactive) | 1.02 (inactive)
19 | C=CC[C@]1(O)CC[C@H]2[C@@H]3CCC4=CCCC[C@@H]4[C@H]3CC[C@@]21C [Allylestrenol] | 1.01 | 1.01 | 1.06 | 1.09 | 0.993 (inactive) | 1.03 (inactive) | 1.01 (inactive) | 0.977 (inactive) | 0.992 (inactive) | 0.924 (inactive) | 1.02 (inactive) | 1.1 (inactive)
20 | CNC(=O)c1cc(C#N)cc(C)c1NC(=O)c1cc(Br)nn1-c1ncccc1Cl | 1.13 | 0.996 | 0.981 | 1.06 | 1 (inactive) | 1.2 (inactive) | 1.06 (inactive) | 0.935 (inactive) | 0.938 (inactive) | 0.886 (inactive) | 1.02 (inactive) | 1.08 (inactive)
21 | CCOP(=S)(OCC)Oc1nc(Cl)c(Cl)cc1Cl | 1.13 | 0.998 | 1.04 | 0.945 | 0.882 (inactive) | 1.01 (inactive) | 0.936 (inactive) | 0.986 (inactive) | 1.01 (inactive) | 1.03 (inactive) | 1.02 (inactive) | 0.873 (inactive)
22 | CC(=NC#N)N(C)Cc1ccc(Cl)nc1 | 0.969 | 0.971 | 0.989 | 1.13 | 1.02 (inactive) | 0.985 (inactive) | 1.02 (inactive) | 1.02 (inactive) | 0.979 (inactive) | 1.01 (inactive) | 0.992 (inactive) | 1.05 (inactive)
23 | O=C(NC(=O)c1c(F)cccc1F)Nc1ccc(Cl)cc1 | 1.04 | 0.979 | 1.02 | 0.975 | 1.01 (inactive) | 0.919 (inactive) | 0.999 (inactive) | 0.982 (inactive) | 1.05 (inactive) | 1.01 (inactive) | 1.03 (inactive) | 0.98 (inactive)
24 | COc1cccc(C(=O)NN(C(=O)c2cc(C)cc(C)c2)C(C)(C)C)c1C | 0.988 | 1.01 | 1.01 | 1.17 | 0.994 (inactive) | 0.948 (inactive) | 0.932 (inactive) | 1.03 (inactive) | 0.983 (inactive) | 0.968 (inactive) | 0.986 (inactive) | 0.92 (inactive)
25 | C[N+](C)(C)CCCCCCCCCC[N+](C)(C)C [Decamethonium bromide] | 0.947 | 0.999 | 1 | 1.01 | 0.907 (inactive) | 1.13 (inactive) | 1.13 (inactive) | 0.923 (inactive) | 0.933 (inactive) | 0.877 (inactive) | 1.08 (inactive) | 1.11 (inactive)
26 | CC1=NNC(=O)N(/N=C/c2cccnc2)C1 | 1.04 | 0.951 | 0.97 | 1.03 | 1.03 (inactive) | 1.02 (inactive) | 1.01 (inactive) | 0.906 (inactive) | 0.945 (inactive) | 1.08 (inactive) | 0.99 (inactive) | 1.02 (inactive)
